# Test results reported in PubChem BioAssay (Tox21).
# Inconclusive results are not listed. Where a call stands in place of a potency, no number is given. Values without a mark were called inactive. Active and inactive are the calls of the source. Unless noted, calls follow the shape of the dose curve; as a rule, active = well fitted curve in the direction sought with a large enough effect in the repeat runs; inconclusive = weak or mixed curves; inactive = no such curve, though single readings can be large; an effect the other way counts as inactive or inconclusive.
# Legend:
# [1] = target: Nuclear receptor ROR-gamma (Homo sapiens) (UniProt P51449); assay: qHTS assay to identify small molecule antagonists of the retinoid-related orphan receptor gamma (ROR-gamma) signaling pathway (AID 1159521; also: nearly all actives have a fitted effect of over 50% in size; also: potency is read from the fitted curve at half-maximal effect;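 as to activity change, negative = inhibition: CHO cells with doxycycline inducible ROR-gamma driving an RORE luciferase reporter; top concentration of the series differs between compounds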)
# Outline: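 Readout: ONE-Glo luciferase luminescence, 30 min at room temperature. System: Tet-on RORγ CHO, RORE-LUC. Sequence: compound 2 h, doxycycline 1 uM final, 16 h at 37 C.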
# [2] = target: Retinoic acid receptor RXR-alpha (Homo sapiens) (UniProt P19793); assay: qHTS assay to identify small molecule agonists of the RXR signaling pathway (AID 1159527; calls by dose curve; also: nearly all actives have a fitted effect of over 35% in size; also: potency is read from the fitted curve at half-maximal effect)
# Outline: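 Reporter activation is measured as beta-lactamase activity via FRET substrate cleavage (emission 460/530 nm) in HEK 293T cells expressing an RXR-alpha-driven bla construct, following 16 hr compound exposure at 37 C.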
# [3] = qHTS assay to identify small molecule antagonists of the retinoid acid receptor (RAR) signaling pathway - cell viability counter screen (AID 1159551); also: nearly all actives have a fitted effect of over 35% in size; also: potency is read from the fitted curve at half-maximal effect
# Outline: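 Following overnight attachment, C3RL4 reporter cells received DMSO-dissolved compounds and then retinol (1 uM final). Six hours later at 37 C, ATP content was measured by CellTiter-Glo luminescence.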
# [4] = qHTS assay to identify small molecule agonists of the retinoic acid receptor (RAR) signaling pathway (AID 1159553)
# Outline: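 Cell line C3RL4, RARE luciferase reporter. Treatment: compounds in DMSO, 6 hr, 37 C, 5% CO2, after overnight plating. Detection: luminescence, 30 min RT after reagent.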
# [5] = qHTS assay to identify small molecule antagonists of the estrogen related receptor (ERR) signaling pathway from Tox21 library - cell viability counter screen (AID 1224834); also: nearly all actives have a fitted effect of over 30% in size; also: potency is read from the fitted curve at half-maximal effect
# Outline: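 Viability readout (CellTiter-Fluor fluorescence, 30 min at 37 C) multiplexed with the ERR assay; cells treated 17.5 h at 37 C with compounds delivered in DMSO.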
# [6] = target: Luciferin 4-monooxygenase (Photinus pyralis) (UniProt P08659); assay: qHTS assay to identify small molecule inhibitors of firefly luciferase (AID 1224835); also: nearly all actives have a fitted effect of over 25% in size; also: potency is read from the fitted curve at half-maximal effect; as to activity change, negative = inhibition: series mostly up to about 120 µM
# Outline: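 Biochemical qHTS: compounds run as interplate titrations against purified firefly enzyme, with D-luciferin and ATP each at its KM concentration. Light output recorded by CCD imaging.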
# [7] = qHTS assay to identify small molecule agonists of the constitutive androstane receptor (CAR) signaling pathway - cell viability counter screen (AID 1224836); also: nearly all actives have a fitted effect of over 45% in size; also: potency is read from the fitted curve at half-maximal effect; as to viability change, negative = cytotoxic: series mostly up to about 92 µM
# Outline: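 Fluorescence from CellTiter-Fluor indicates live cells after 23 h exposure. The human hepatoma line expresses hCAR and a CYP2B6-2.2kb reporter. Incubation medium contains 0.75 uM PK11195 (final).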
# [8] = qHTS assay to identify small molecule antagonists of the constitutive androstane receptor (CAR) signaling pathway - cell viability counter screen (AID 1224837); also: nearly all actives have a fitted effect of over 45% in size; also: potency is read from the fitted curve at half-maximal effect; as to activity change, negative = cytotoxicity: series mostly up to about 92 µM
# Outline: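 Fluorescence from CellTiter-Fluor served as the viability signal. Human hepatoma HepG2 cells stably bearing hCAR and CYP2B6-2.2kb received compound plus CITCO (50 nM final) for 23 hr.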
# [9] = qHTS assay to identify small molecule agonists of the AP-1 signaling pathway - cell viability counter screen (AID 1159525; calls by dose curve; also: nearly all actives have a fitted effect of over 55% in size; also: potency is read from the fitted curve at half-maximal effect)
# Outline: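 AP-1-bla ME-180 cells in Opti-MEM with 0.5% dialyzed FBS, compound exposure 5 h at 37 C in 15-point titration. Viability read in the same wells as ATP content by CellTiter-Glo luminescence, normalised to tetra-n-octylammonium bromide and DMSO controls.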
# [10] = qHTS assay to identify small molecule agonists of the AP-1 signaling pathway (AID 1159526; calls by dose curve; also: potency is read from the fitted curve at half-maximal effect)
# [11] = qHTS assay to identify small molecule agonists of the RXR signaling pathway - cell viability counter screen (AID 1159529); also: nearly all actives have a fitted effect of over 50% in size; also: potency is read from the fitted curve at half-maximal effect; as to activity change, negative = cytotoxicity: series mostly up to about 77 µM
# Outline: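 Tox21 10K compounds were tested for cytotoxicity against GeneBLAzer RXR-alpha HEK 293T cells grown in 2% charcoal-stripped FBS. Exposure lasted 16 hr at 37 C, 5% CO2; viability read by CellTiter-Glo luminescence.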
# [12] = qHTS assay to identify small molecule antagonists of the vitamin D receptor (VDR) signaling pathway - cell viability counter screen (AID 743225); also: nearly all actives have a fitted effect of over 50% in size; also: potency is read from the fitted curve at half-maximal effect
# Outline: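 Cytotoxicity toward the VDR-bla HEK 293T line was scored by ATP-based CellTiter-Glo luminescence, read in the wells already used for the beta-lactamase readout after 16 h compound treatment under 3 nM 1-alpha,25-dihydroxyvitamin D3 stimulation.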
# [13] = qHTS assay to identify small molecule antagonists of the retinoic acid receptor (RAR) signaling pathway (AID 1159552; also: nearly all actives have a fitted effect of over 50% in size)
# Outline: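 Overnight-plated C3RL4 reporter cells get compound, then retinol to 1 uM final; plates sit 6 hr at 37 C, 5% CO2. A luciferase reagent is added and light output recorded after 30 min at room temperature.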
# Sequence of Retinoic acid receptor RXR-alpha (Homo sapiens) (P19793 whole entry, looked up): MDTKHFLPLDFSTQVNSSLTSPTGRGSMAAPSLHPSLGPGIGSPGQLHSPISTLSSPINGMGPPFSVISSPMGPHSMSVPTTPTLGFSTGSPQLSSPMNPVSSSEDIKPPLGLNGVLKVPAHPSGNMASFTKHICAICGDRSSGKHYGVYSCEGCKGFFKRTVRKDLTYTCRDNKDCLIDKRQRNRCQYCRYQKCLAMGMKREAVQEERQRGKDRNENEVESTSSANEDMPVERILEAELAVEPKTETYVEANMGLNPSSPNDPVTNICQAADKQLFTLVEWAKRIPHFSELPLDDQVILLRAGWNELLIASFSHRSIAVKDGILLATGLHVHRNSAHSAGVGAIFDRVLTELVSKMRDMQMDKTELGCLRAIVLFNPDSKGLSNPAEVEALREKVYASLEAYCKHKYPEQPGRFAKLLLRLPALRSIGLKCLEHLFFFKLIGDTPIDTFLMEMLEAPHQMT
# Sequence of Luciferin 4-monooxygenase (Photinus pyralis) (P08659 whole entry, looked up): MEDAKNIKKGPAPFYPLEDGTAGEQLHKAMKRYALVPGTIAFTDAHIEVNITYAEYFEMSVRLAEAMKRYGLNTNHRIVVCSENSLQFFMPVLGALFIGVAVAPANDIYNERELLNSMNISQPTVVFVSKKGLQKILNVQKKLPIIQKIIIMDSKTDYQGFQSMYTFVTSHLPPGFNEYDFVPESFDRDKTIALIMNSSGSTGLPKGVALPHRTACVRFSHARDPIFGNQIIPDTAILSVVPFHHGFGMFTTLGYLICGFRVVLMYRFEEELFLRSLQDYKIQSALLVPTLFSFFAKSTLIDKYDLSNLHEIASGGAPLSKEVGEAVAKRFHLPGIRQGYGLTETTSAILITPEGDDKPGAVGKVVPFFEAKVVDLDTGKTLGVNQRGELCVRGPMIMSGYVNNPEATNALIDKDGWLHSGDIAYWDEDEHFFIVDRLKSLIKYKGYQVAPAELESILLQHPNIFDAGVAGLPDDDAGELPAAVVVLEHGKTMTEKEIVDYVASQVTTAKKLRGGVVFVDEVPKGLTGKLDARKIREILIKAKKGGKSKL
compound,measurement,setting,value
Oc1ccc(Cl)cc1C1CCCC1,Potency,[1],inactive
same,Potency,[2],11 µM (active)
same,Potency,[3],inactive
same,Potency,[4],inactive
same,Potency,[5],inactive
same,Potency,[6],inactive
same,Potency,[7],inactive
same,Potency,[8],inactive
O=C1CCC(=O)N1,Potency,[1],inactive
same,Potency,[9],inactive
same,Potency,[10],inactive
same,Potency,[2],inactive
same,Potency,[11],inactive
same,Potency,[5],inactive
same,Potency,[6],inactive
same,Potency,[7],inactive
same,Potency,[8],inactive
CN1CC[C@H](c2c(O)cc(O)c3c(=O)cc(-c4ccccc4Cl)oc23)[C@H](O)C1,Potency,[12],inactive
same,Potency,[1],0.298 µM (active)
same,Potency,[9],inactive
same,Potency,[11],inactive
c1ccc(C[P+](c2ccccc2)(c2ccccc2)c2ccccc2)cc1,Potency,[1],24.3 µM (active)
same,Potency,[9],inactive
same,Potency,[10],inactive
same,Potency,[3],inactive
same,Potency,[5],21.7 µM (active)
same,Potency,[6],inactive
same,Potency,[7],30.6 µM (active)
Cc1c(Cl)c(=O)oc2cc(O)ccc12,Potency,[1],inactive
same,Potency,[9],inactive
same,Potency,[11],inactive
same,Potency,[6],inactive
c1ccc2c(c1)-c1ccc3ccc4cccc5cc-2c1c3c45,Potency,[1],inactive
same,Potency,[9],inactive
same,Potency,[6],11 µM (active)
Nc1cccnc1N,Potency,[1],inactive
same,Potency,[9],inactive
same,Potency,[10],inactive
same,Potency,[2],inactive
same,Potency,[11],inactive
same,Potency,[3],inactive
same,Potency,[6],inactive
CCCCCCCCCCCCN1CCCC1=O,Potency,[1],inactive
same,Potency,[2],inactive
same,Potency,[3],inactive
same,Potency,[6],44.8 µM (active)
same,Potency,[7],inactive
same,Potency,[8],inactive
CCn1c2ccccc2c2ccccc21,Potency,[1],inactive
same,Potency,[9],inactive
same,Potency,[2],inactive
same,Potency,[3],inactive
same,Potency,[13],inactive
same,Potency,[5],inactive
same,Potency,[6],inactive
same,Potency,[7],inactive
same,Potency,[8],inactive
C=C[Si](C)(C)Cl,"activity change, negative = inhibition",[1],-27.2% [at 8.39 µM]
same,"viability change, negative = cytotoxic",[9],-3.04% [at 6.97 µM]
same,activation,[2],0.333% [at 6.98 µM]
same,"activity change, negative = cytotoxicity",[3],-1.54% [at 8.39 µM]
same,"activity, negative = inhibition",[13],83.8% [at 8.39 µM]
same,"viability change, negative = cytotoxic",[5],5.38% [at 8.39 µM]
same,"activity change, negative = inhibition",[6],5.1% [at 10.5 µM]
same,"viability change, negative = cytotoxic",[7],-0.0044% [at 8.39 µM]
same,"activity change, negative = cytotoxicity",[8],-8.76% [at 8.39 µM]
COc1ccc(OC)c(N=Nc2c(O)ccc3ccccc23)c1,Potency,[1],inactive
same,Potency,[3],17.2 µM (active)
same,Potency,[13],inactive
same,Potency,[5],24.3 µM (active)
same,Potency,[6],6.33 µM (active)
same,Potency,[7],30.6 µM (active)
same,Potency,[8],24.3 µM (active)
CC(Cc1ccc(O)c(O)c1)C(C)Cc1ccc(O)c(O)c1 (stereo not given),Potency,[12],inactive
same,Potency,[1],6.86 µM (active)
same,Potency,[9],inactive
same,Potency,[2],inactive
same,Potency,[4],inactive
same,Potency,[6],71 µM (active)
same,Potency,[7],inactive
same,Potency,[8],inactive
[Cl][Sc]([Cl])[Cl],Potency,[1],inactive
same,Potency,[9],inactive
same,Potency,[10],inactive
same,Potency,[2],inactive
same,Potency,[11],inactive
same,Potency,[5],inactive
same,Potency,[6],28.3 µM (active)
same,Potency,[7],inactive
same,Potency,[8],inactive
CCC(C)(C)c1ccc(CC(C)CN2C[C@@H](C)O[C@@H](C)C2)cc1 (stereo not given in full),Potency,[1],inactive
same,Potency,[11],12 µM (active)
same,Potency,[6],inactive
same,Potency,[7],inactive
CN1CCN(C)CC1,Potency,[1],inactive
same,Potency,[9],inactive
same,Potency,[2],inactive
same,Potency,[3],inactive
same,Potency,[13],inactive
same,Potency,[5],inactive
same,Potency,[6],inactive
same,Potency,[7],inactive
same,Potency,[8],inactive
CCN(CC)c1ccc2c(c1)Oc1cc(N(CC)CC)ccc1C21OC(=O)c2ccccc21,Potency,[1],inactive
same,Potency,[9],inactive
same,Potency,[3],11.9 µM (active)
same,Potency,[5],6.68 µM (active)
same,Potency,[6],13.8 µM (active)
same,Potency,[7],8.41 µM (active)
c1ccc(-c2ccc(C(c3ccccc3)n3ccnc3)cc2)cc1 (stereo not given),Potency,[12],inactive
same,Potency,[1],15 µM (active)
same,Potency,[9],inactive
same,Potency,[11],inactive
same,Potency,[13],inactive
same,Potency,[5],33.5 µM (active)
same,Potency,[6],inactive
same,Potency,[7],inactive
same,Potency,[8],inactive
CCCCCCCCCCCCCCCCC(C(=O)O)C(O)(CC(=O)O)C(=O)O (stereo not given),Potency,[1],inactive
same,Potency,[9],21.3 µM (active)
same,Potency,[11],19 µM (active)
same,Potency,[13],inactive
same,Potency,[4],inactive
same,Potency,[5],inactive
same,Potency,[6],inactive
same,Potency,[7],inactive
same,Potency,[8],inactive
Brc1cc(Br)cc(Br)c1,Potency,[1],inactive
same,Potency,[9],inactive
same,Potency,[10],inactive
same,Potency,[11],inactive
same,Potency,[3],inactive
same,Potency,[5],inactive
same,Potency,[6],inactive
same,Potency,[7],inactive
same,Potency,[8],inactive
C/C=C/C(=O)OCC(C)C,Potency,[1],inactive
same,Potency,[9],inactive
same,Potency,[10],54.9 µM (active)
same,Potency,[3],inactive
same,Potency,[13],inactive
same,Potency,[5],inactive
same,Potency,[6],inactive
same,Potency,[7],inactive
same,Potency,[8],inactive
CN[C@H]1CC[C@@H](c2ccc(Cl)c(Cl)c2)c2ccc(S(N)(=O)=O)cc21,Potency,[12],21.9 µM (active)
same,Potency,[1],54.5 µM (active)
same,Potency,[9],inactive
same,Potency,[3],inactive
same,Potency,[5],68.6 µM (active)
same,Potency,[6],inactive
same,Potency,[7],61.1 µM (active)
same,Potency,[8],61.1 µM (active)
C[C@H]1O[C@@H](O[C@H]2CC[C@@]3(C)[C@H](CC[C@@H]4[C@@H]3C[C@@H](O)[C@]3(C)[C@@H](C5=CC(=O)OC5)CC[C@]43O)C2)C[C@H](O)[C@@H]1O[C@H]1C[C@H](O)[C@H](O[C@H]2C[C@H](O)[C@H](O[C@@H]3O[C@H](CO)[C@@H](O)[C@H](O)[C@H]3O)[C@@H](C)O2)[C@@H](C)O1,Potency,[12],0.338 µM (active)
same,Potency,[1],inactive
same,Potency,[10],inactive
same,Potency,[3],inactive
same,Potency,[4],inactive
same,Potency,[5],0.168 µM (active)
same,Potency,[6],inactive
